Data taken from PubChem BioAssay (NCI).
This is part of a sample that, as a whole, favours compounds with a hit. Of some 83,000 tested, about 20% had one in any assay.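 Values shown are percent growth following 48 h exposure of cells in 96-well plates to a single concentration of compound; below 10 was considered active.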 Unmarked numbers belong to inactive results. The source made the active and inactive calls.

Columns and labels:
Experiment in all cases: NCI-60 one-dose screen, 48 h (100 = growth as untreated, 0 = no growth, -100 = all killed)
Details in all cases: 10 µM unless noted
SK-MEL-2 melanoma = test system: SK-MEL-2 melanoma
SN12C renal = test system: SN12C renal
TK-10 renal = test system: TK-10 renal
ACHN renal = test system: ACHN renal
CAKI-1 renal = test system: CAKI-1 renal
A498 renal = test system: A498 renal
CCRF-CEM leukemia = test system: CCRF-CEM leukemia
MOLT-4 leukemia = test system: MOLT-4 leukemia
UO-31 renal = test system: UO-31 renal

SMILES | growth (SK-MEL-2 melanoma) | growth (SN12C renal) | growth (TK-10 renal) | growth (ACHN renal) | growth (CAKI-1 renal) | growth (A498 renal) | growth (CCRF-CEM leukemia) | growth (MOLT-4 leukemia) | growth (UO-31 renal)
COc1cc(-c2nc(-c3nc4cc(C(=O)c5ccccc5)ccc4[nH]3)cc3c2[nH]c2ccccc23)cc(OC)c1OC | 87.3% | 89.5% | 106% | 87.2% | 84% | 105% | 57.2% | 63% | 
CCOC(=O)c1sc2nc(-c3cc4ccccc4o3)cc(-c3ccc(Cl)cc3)c2c1N | 83.8% | 82.4% | 145% | 80.9% |  | 98.2% | 84% | 99.3% | 87.2%
O=C(C=P(c1ccccc1)(c1ccccc1)c1ccccc1)CCl | -47.4% (active) | -19.3% (active) | -46.2% (active) | -85.7% (active) | -74.9% (active) | -35.8% (active) | -3.6% (active) | -35.8% (active) | -95.4% (active)
COC1CC(N)C2OC(c3ccccc3)OCC2O1 (stereo unspecified) | 114% | 99.3% | 101% | 99.3% | 96.8% | 111% |  | 100% | 97.6%
O=c1c2sc3ncc(Cl)cc3c2nnn1-c1cccc(Cl)c1 | 92.9% | 74.3% | 93% | 46.1% | 67.4% | 63.1% |  | 90.2% | 48.5%
COC(=O)c1cc2oc(/C=N/NC(=O)c3cc4oc(-c5cccc(C(F)(F)F)c5)cc4[nH]3)cc2n1Cc1ccccc1 | 107% | 104% | 86.3% | 106% |  | 85.8% | -26% (active) | 77.8% | 91.5%
COc1ccc(C2=CC(c3ccc(OC)cc3Br)N3C=CSC3=N2)cc1 (stereo unspecified) | 109% | 57.6% | 72% | 71.4% |  | 72.2% | 26.9% | 36.7% | 37.7%
Oc1ccc(Cl)cc1-c1cc(-c2ccccc2Cl)[nH]n1 | 77.5% | 69.5% | 86.8% | 59% | 75.9% | 96.1% |  | 28.5% | 38.6%
Cc1ccc(N2C3c4ccccc4N(S(=O)(=O)c4ccc(C)cc4)C2c2ccccc2N3S(=O)(=O)c2ccc(C)cc2)cc1 | 111% | 94.9% | 128% | 95.2% | 100% | 97% | 89.2% | 93.5% | 91.1%
SCc1ccc(CS)cc1 | 108% | 100% | 115% | 102% |  |  | 98% |  | 85.6%
O=C(Oc1c(Cl)c(Cl)c(Cl)c(Cl)c1Cl)C1CCCN1C(=O)OCc1ccccc1 (stereo unspecified) | 69.9% | 60% | 67.3% | 17% | 90.4% | 12.3% |  | 15.5% | 56.1%
O=C(Nc1ccc(OS(=O)(=O)c2ccc(F)cc2)cc1)C12CC3CC(CC(C3)C1)C2 | 86% | 77.3% | 87.5% | 76.5% | 79.2% | 40.4% | 52.1% | 33.3% | 83.8%
O=C(/C=C/c1ccccc1)n1c(-c2ccccc2)nc2ccccc21 | 112% | 101% | 101% | 104% | 107% | 85.8% | 97.8% | 99.1% | 89.8%
CCCCCCCCCCCCCC[N+](C)(C)CCCCCCCCCCCCCC | 67.6% | 67.6% | 48.3% | 57.1% | 51.6% | 102% |  | 51.2% | 78%
COS(=O)(=O)CCN(CCOS(C)(=O)=O)S(C)(=O)=O | 78.9% | 98.1% | 96.7% | 92.9% | 96.8% | 115% |  | 90.5% | 86.7%
C#CC[C@@H]1C[C@]2(C)[C@H]3CC=C4[C@H]5[C@@H](C)[C@H](C)CC[C@]5(C(=O)NCCCN5CCN(CCCN)CC5)CC[C@@]4(C)[C@]3(C)CC[C@H]2C(C)(C)[C@H]1OC(C)=O | -57.3% (active) | -43.8% (active) | -32.8% (active) | -74.9% (active) | -68% (active) | 111% | -29.4% (active) | -38.1% (active) | -84.2% (active)
NC(=S)N/N=C(/c1cccs1)C1CC1 | 160% | 82.6% | 124% | 83.9% | 98.8% | 106% |  | 29.2% | 76.2%

SMILES | growth (SK-MEL-2 melanoma) | growth (SN12C renal) | growth (TK-10 renal) | growth (ACHN renal) | growth (CAKI-1 renal) | growth (A498 renal) | growth (CCRF-CEM leukemia) | growth (MOLT-4 leukemia) | growth (UO-31 renal)
CCC(=O)NC(O)C(Cl)(Cl)C(C)Cl (stereo unspecified) | 106% | 98.8% | 112% | 100% | 99.4% | 107% |  | 108% | 91.5%
Cc1cc(N=Nc2ccc(-c3ccc(N=Nc4ccc(O)c(C(=O)O)c4)cc3)cc2)c(N)c(N=Nc2ccc(C(=O)O)cc2)c1N | 91.8% | 91% | 134% | 80.3% | 86% |  |  | 90.1% | 76.9%
CCOC(=O)c1c(NC(=O)c2ccccc2)sc2c(O)c(CN(CC)CC)ccc12 | 7.87% (active) | 24.3% | 19.8% | 29.5% | 1.51% (active) | -22.7% (active) | 5.79% (active) | 14% | 37.5%
N[C@@H](CO)C(=O)O | 116% | 101% | 125% | 107% | 91.2% |  | 94.8% | 101% | 83.4%
COc1cccc(NC(=O)c2c(-c3ccccc3)c(-c3ccccc3)n[nH]c2=O)c1 | 134% | 96.7% | 120% | 94% | 86.9% | 96.9% |  | 67.8% | 86.7%
O=C1C2=C(C(=O)c3c(O)ccc(O)c31)N(c1ccc(N3CCOCC3)nc1)Cc1ccccc1O2 | -42.1% (active) | -85.2% (active) | -98.7% (active) | -100% (active) |  | -50.1% (active) | -10.1% (active) | -24.4% (active) | -100% (active)
CCOC(=O)c1ccc(NC(=O)NC2=NCCS2)cc1 | 76.6% | 45.4% | 97.5% | 78.9% | 35.3% | -7.64% (active) |  | 19.7% | 36.5%
COc1ccc(-c2nsc3c2NC(=O)CC3c2ccc3c(c2)OCO3)cc1 (stereo unspecified) | 26.4% | 55.8% | 32.3% | 50.3% | 26.1% |  | 3.82% (active) | 18.4% | 33.6%
CC(C)COC(=O)NC(C)(C)C | 93.1% | 110% | 104% | 104% | 96.4% | 120% |  | 85.4% | 95.6%
Cc1ccc(Nc2nc(NCCO)c3ccccc3n2)cc1C | 39.5% | 21.5% | 38.5% | 33.1% | 2.38% (active) |  | 8.3% (active) | 24.1% | 24.6%
N=C(N)c1ccc(-c2ccc(-c3cc(Cl)cc(Cl)c3)o2)nc1 | -71.8% (active) | -79.9% (active) | -88.5% (active) | -90.6% (active) |  | 61.8% | -37.9% (active) | -55.1% (active) | -76.6% (active)
CC(=O)[C@H]1CC[C@H]2[C@@H]3CC[C@H]4CC=CC[C@]4(C)[C@H]3CC[C@]12C | 79.9% | 96.1% | 85.9% | 92.4% | 72.9% | 103% |  | 83.9% | 83.7%
CCCCCCCCCCCCCCC(C(=O)OCC)C(=O)OCC | 112% | 101% | 117% | 98.3% | 90.8% | 105% |  | 109% | 93%
CCc1ccc(-c2ccc(NC3CCCCCC3)nn2)cc1S(N)(=O)=O | 99.3% | 101% | 93.4% | 96.1% | 96.6% | 107% |  | 91.7% | 102%
CC1=NC(c2ccc(Cl)cc2)C2=C(N1)/C(=C/c1ccc(Cl)cc1)CCC2 (stereo unspecified) | 98.4% | 102% | 129% | 102% | 94.7% | 102% |  | 74.6% | 78.5%
Cc1cc(C)cc(CCCCCCCCCCCCCCCCCC(=O)O)c1 | 150% | 106% | 116% | 98.9% | 100% |  |  | 98.3% | 89%
